Results filed as inconclusive are left out. Entries that show only a call come without a potency. Values without a mark were called inactive. The source made the active and inactive calls. Calls come from the whole dose curve; as a rule, active = well fitted curve in the direction sought with a large enough effect; inconclusive = small, poorly fitted or top-dose-only effect, or another doubt; inactive = no such curve, though single readings can be large; an effect the other way counts as inactive or inconclusive.
How the values were obtained:
[1] = Quantitative High-Throughput drug screen in 47 multiple myeloma cell lines against the NCATS MIPE library collection: LP1_DSMZ cell viability assay (AID 1918982); note: nearly all actives have a fitted effect of over 35% in size
How it was run: (§1)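 ATP-based CellTiter-Glo luminescence after 48 h drug exposure (37 °C, 5% CO2) of 500 myeloma cells per well. DMSO-only wells set 100% viability, media-only wells 0%; MIPE 4.0 library added by pin tool.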

[2] = Quantitative High-Throughput drug screen in 47 multiple myeloma cell lines against the NCATS MIPE library collection: L363_DSMZ cell viability assay (AID 1918984); note: nearly all actives have a fitted effect of over 40% in size
How it was run: as §1

[3] = Quantitative High-Throughput drug screen in 47 multiple myeloma cell lines against the NCATS MIPE library collection: OCIMY5_PLB cell viability assay (AID 1918988); note: nearly all actives have a fitted effect of over 65% in size
How it was run: as §1

[4] = Quantitative High-Throughput drug screen in 47 multiple myeloma cell lines against the NCATS MIPE library collection: OPM1_PLB cell viability assay (AID 1918989); note: nearly all actives have a fitted effect of over 40% in size
How it was run: as §1

[5] = Quantitative High-Throughput drug screen in 47 multiple myeloma cell lines against the NCATS MIPE library collection: U266_ATCC cell viability assay (AID 1919864); note: nearly all actives have a fitted effect of over 35% in size
How it was run: as §1

[6] = Quantitative High-Throughput drug screen in 47 multiple myeloma cell lines against the NCATS MIPE library collection: XG6_PLB cell viability assay (AID 1919865); note: nearly all actives have a fitted effect of over 40% in size
How it was run: as §1

[7] = Quantitative High-Throughput drug screen in 47 multiple myeloma cell lines against the NCATS MIPE library collection: XG1_PLB cell viability assay (AID 1919866); note: nearly all actives have a fitted effect of over 35% in size
How it was run: as §1

[8] = Quantitative High-Throughput drug screen in 47 multiple myeloma cell lines against the NCATS MIPE library collection: VP6_DJ cell viability assay (AID 1919867); note: nearly all actives have a fitted effect of over 40% in size
How it was run: as §1

[9] = Quantitative High-Throughput drug screen in 47 multiple myeloma cell lines against the NCATS MIPE library collection: PE2_PLB cell viability assay (AID 1919869); note: nearly all actives have a fitted effect of over 35% in size
How it was run: as §1

[10] = Quantitative High-Throughput drug screen in 47 multiple myeloma cell lines against the NCATS MIPE library collection: OPM2_DSMZ cell viability assay (AID 1919872); note: nearly all actives have a fitted effect of over 30% in size
How it was run: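 qHTS of the MIPE 4.0 collection: 500 myeloma cells/well, 48 h drug exposure at 37C in 5% CO2, then CellTiter-Glo for 5 min at room temperature before luminescence reading.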

[11] = Quantitative High-Throughput drug screen in 47 multiple myeloma cell lines against the NCATS MIPE library collection: KMS11_JCRBsus cell viability assay (AID 1919873); note: nearly all actives have a fitted effect of over 50% in size
How it was run: as §1

[12] = Quantitative High-Throughput drug screen in 47 multiple myeloma cell lines against the NCATS MIPE library collection: KMS28PE_JCRB cell viability assay (AID 1918983); note: nearly all actives have a fitted effect of over 35% in size
How it was run: as §1

[13] = Quantitative High-Throughput drug screen in 47 multiple myeloma cell lines against the NCATS MIPE library collection: KMS34_JCRB cell viability assay (AID 1918985); note: nearly all actives have a fitted effect of over 40% in size
How it was run: as §1

[14] = Quantitative High-Throughput drug screen in 47 multiple myeloma cell lines against the NCATS MIPE library collection: OCIMY7_PLB cell viability assay (AID 1918987); note: nearly all actives have a fitted effect of over 65% in size
How it was run: as §1

[15] = Quantitative High-Throughput drug screen in 47 multiple myeloma cell lines against the NCATS MIPE library collection: UTMC2_PLB cell viability assay (AID 1919868); note: nearly all actives have a fitted effect of over 55% in size
How it was run: as §1

[16] = Quantitative High-Throughput drug screen in 47 multiple myeloma cell lines against the NCATS MIPE library collection: PCM6_Riken cell viability assay (AID 1919870); note: nearly all actives have a fitted effect of over 30% in size
How it was run: as §1

[17] = Quantitative High-Throughput drug screen in 47 multiple myeloma cell lines against the NCATS MIPE library collection: KMS28BM_JCRB cell viability assay (AID 1919874); note: nearly all actives have a fitted effect of over 35% in size
How it was run: as §1

[18] = Quantitative High-Throughput drug screen in 47 multiple myeloma cell lines against the NCATS MIPE library collection: SKMM1_PLB cell viability assay (AID 1919863); details: SKMM1 myeloma viability, CellTiter-Glo ATP, 48 h; viability: stronger effect = lower value; note: nearly all actives have a fitted effect of over 35% in size; for viability: series mostly up to about 46 µM
How it was run: as §1

[19] = Quantitative High-Throughput drug screen in 47 multiple myeloma cell lines against the NCATS MIPE library collection: RPMI8226_ATCC cell viability assay (AID 1919871); note: nearly all actives have a fitted effect of over 30% in size
How it was run: as §1

[20] = target: Cytochrome P450 3A4 (Homo sapiens) (UniProt P08684); assay: qHTS for inhibitors of CYP3A4 against the NCATS DSHEA and TCM libraries (AID 1919971); details: recombinant CYP3A4 enzyme activity, luminescence qHTS
How it was run: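 Concentration-response screening with isoform-matched pro-luciferin substrates. The CYP reaction was initiated by NADPH regenerating solution and ran 30-45 min in darkness at room temperature.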
Potency is the fitted concentration of half-maximal effect.

Chain of Cytochrome P450 3A4 (Homo sapiens) (P08684 whole entry, looked up, canonical isoform): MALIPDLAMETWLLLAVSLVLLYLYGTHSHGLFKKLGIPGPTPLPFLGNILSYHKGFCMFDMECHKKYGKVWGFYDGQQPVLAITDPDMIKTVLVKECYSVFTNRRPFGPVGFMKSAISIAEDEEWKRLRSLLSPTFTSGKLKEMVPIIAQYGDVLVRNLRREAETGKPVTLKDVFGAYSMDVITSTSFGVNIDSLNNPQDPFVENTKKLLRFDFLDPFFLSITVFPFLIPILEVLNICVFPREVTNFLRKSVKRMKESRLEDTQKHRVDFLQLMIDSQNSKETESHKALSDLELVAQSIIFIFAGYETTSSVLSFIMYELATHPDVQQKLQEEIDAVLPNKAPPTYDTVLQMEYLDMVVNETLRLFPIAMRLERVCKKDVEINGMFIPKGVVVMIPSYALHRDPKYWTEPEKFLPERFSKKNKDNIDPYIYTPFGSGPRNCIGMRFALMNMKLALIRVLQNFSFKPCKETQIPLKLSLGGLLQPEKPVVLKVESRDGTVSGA

Structure (SMILES): CCC(C)(Oc1ccc(C2(c3ccc(OC(C)(CC)C(=O)O)cc3)CCCCC2)cc1)C(=O)O (configuration not stated)
- Potency [1]: inactive
- Potency [2]: inactive
- Potency [3]: inactive
- Potency [4]: inactive
- Potency [5]: inactive
- Potency [6]: inactive
- Potency [7]: inactive
- Potency [8]: inactive
- Potency [9]: inactive
- Potency [10]: inactive
- Potency [11]: inactive

Structure (SMILES): Nc1nc(N)c(N=O)c(OCC2CCCCC2)n1
- Potency [12]: 14.8 µM (active)
- Potency [2]: 2.64 µM (active)
- Potency [13]: 11.8 µM (active)
- Potency [14]: 1.48 µM (active)
- Potency [3]: 13.2 µM (active)
- Potency [4]: 7.43 µM (active)
- Potency [5]: 16.6 µM (active)
- Potency [6]: 2.96 µM (active)
- Potency [7]: 4.69 µM (active)
- Potency [8]: 2.96 µM (active)
- Potency [15]: 5.26 µM (active)
- Potency [9]: 9.35 µM (active)
- Potency [16]: 5.26 µM (active)
- Potency [11]: 6.62 µM (active)
- Potency [17]: 16.6 µM (active)

Structure (SMILES): CC1(C)C(=O)N(CCN2CCC(C(=O)c3ccc(F)cc3)CC2)c2ccccc21
- Potency [12]: inactive
- Potency [2]: 13.2 µM (active)
- Potency [3]: 5.26 µM (active)
- Potency [4]: 10.5 µM (active)
- Potency [7]: 14.8 µM (active)
- Potency [8]: 4.18 µM (active)
- Potency [9]: 23.5 µM (active)
- Potency [16]: inactive
- Potency [10]: inactive
- Potency [17]: 18.7 µM (active)

Structure (SMILES): COCCCN1CCC(NC(=O)c2cc(Cl)c(N)c3c2OCC3)CC1
- Potency [12]: inactive
- Potency [2]: 20.9 µM (active)
- Potency [13]: inactive
- Potency [5]: inactive
- Potency [6]: 5.9 µM (active)
- Potency [8]: 18.7 µM (active)
- Potency [10]: inactive
- Potency [11]: 23.5 µM (active)

Structure (SMILES): NCCCCNCCCN
- Potency [1]: 16.6 µM (active)
- Potency [13]: 9.35 µM (active)
- Potency [14]: 10.5 µM (active)
- Potency [3]: 14.8 µM (active)
- Potency [4]: 23.5 µM (active)
- Potency [18]: 20.9 µM (active)
- Potency [5]: 7.43 µM (active)
- Potency [7]: 20.9 µM (active)
- Potency [8]: 26.4 µM (active)
- Potency [9]: 16.6 µM (active)
- Potency [16]: 16.6 µM (active)
- Potency [19]: 23.5 µM (active)
- Potency [10]: 20.9 µM (active)
- Potency [17]: inactive

Structure (SMILES): Cc1cc(O)c2c(c1)C(=O)c1cc(O)cc(O)c1C2=O
- Potency [12]: 10.5 µM (active)
- Potency [2]: inactive
- Potency [13]: inactive
- Potency [14]: inactive
- Potency [18]: 20.9 µM (active)
- Potency [7]: inactive
- Potency [8]: inactive
- Potency [10]: inactive
- Potency [11]: inactive
- Potency [17]: inactive
- Potency [20]: 10 µM (active)

Structure (SMILES): CCCCCCCCCCCCCCCCCCCCCCO
- Potency [12]: inactive
- Potency [2]: inactive
- Potency [13]: inactive
- Potency [3]: inactive
- Potency [6]: inactive
- Potency [7]: inactive
- Potency [8]: inactive
- Potency [9]: inactive
- Potency [16]: inactive
- Potency [10]: inactive
- Potency [17]: inactive

Structure (SMILES): O=C1c2c(O)cc(O)cc2OC(c2ccc(O)c(O)c2)C1O (configuration not stated)
- Potency [1]: inactive
- Potency [14]: 14.8 µM (active)
- Potency [3]: inactive
- Potency [5]: inactive
- Potency [7]: inactive
- Potency [8]: inactive
- Potency [16]: inactive
- Potency [11]: inactive

Structure (SMILES): Cc1c(OCC(F)(F)F)ccnc1CS(=O)c1nc2ccccc2[nH]1 (configuration not stated)
- Potency [1]: inactive
- Potency [13]: inactive
- viability [18]: 128%
- Potency [19]: inactive
- Potency [10]: inactive
- Potency [17]: inactive

Structure (SMILES): CCCS(=O)c1ccc2nc(NC(=O)OC)[nH]c2c1 (configuration not stated)
- Potency [1]: 16.6 µM (active)
- Potency [3]: 16.6 µM (active)
- Potency [18]: 10.5 µM (active)
- Potency [10]: 23.5 µM (active)
- Potency [11]: 18.7 µM (active)

Structure (SMILES): N[C@@H](Cc1cc(I)c(Oc2cc(I)c(O)c(I)c2)c(I)c1)C(=O)O
- Potency [12]: inactive
- Potency [2]: inactive
- Potency [14]: inactive
- Potency [5]: inactive
- Potency [6]: inactive
- Potency [7]: inactive
- Potency [8]: inactive
- Potency [9]: inactive
- Potency [16]: inactive
- Potency [10]: inactive
- Potency [11]: inactive
- Potency [17]: inactive

Structure (SMILES): Cn1c(NCCN(CCO)CCCc2ccc([N+](=O)[O-])cc2)cc(=O)n(C)c1=O
- Potency [13]: inactive
- Potency [14]: inactive
- viability [18]: 107%
- Potency [6]: 20.9 µM (active)
- Potency [7]: 26.4 µM (active)
- Potency [8]: 18.7 µM (active)
- Potency [19]: inactive
- Potency [10]: inactive

Structure (SMILES): Nc1ccn([C@@H]2O[C@H](CO)[C@@H](O)C2O)c(=O)n1 (some centres not stated)
- Potency [12]: inactive
- Potency [14]: inactive
- Potency [5]: inactive
- Potency [6]: inactive
- Potency [7]: inactive
- Potency [8]: inactive
- Potency [9]: inactive
- Potency [16]: inactive
- Potency [10]: inactive
- Potency [11]: 14.8 µM (active)
- Potency [17]: inactive

Structure (SMILES): CC1=C(C)C(=O)C(C(CCCCCC(=O)O)c2ccccc2)=C(C)C1=O (configuration not stated)
- Potency [12]: inactive
- Potency [4]: 14.8 µM (active)
- Potency [6]: inactive
- Potency [7]: inactive
- Potency [8]: 3.72 µM (active)
- Potency [16]: 2.09 µM (active)

Structure (SMILES): O=c1ccc2ccc(O)c(O)c2o1
- Potency [12]: inactive
- Potency [14]: 8.33 µM (active)
- Potency [4]: 18.7 µM (active)
- Potency [5]: 9.35 µM (active)
- Potency [7]: 4.18 µM (active)
- Potency [8]: 11.8 µM (active)
- Potency [9]: 13.2 µM (active)
- Potency [16]: 13.2 µM (active)
- Potency [10]: inactive
- Potency [11]: inactive
- Potency [17]: inactive

From PubChem BioAssay (NCATS)
